# Sampled rows, rich in hits. Any-hit rate of the full collection: about 2.6%.
# FLuc inh – blocks Photinus pyralis firefly luciferase activity | purified firefly luciferase, luminescence, 8 min | Potency, µM (highest dose often 57.1 µM), without a hit: at the highest dose activity change, negative = inhibition, hits mostly inhibitors | 2.2% of 72,000 active | AID 411; also: nearly all actives have a fitted effect of over 40% in size
# Target sequence (P08659 whole entry, looked up): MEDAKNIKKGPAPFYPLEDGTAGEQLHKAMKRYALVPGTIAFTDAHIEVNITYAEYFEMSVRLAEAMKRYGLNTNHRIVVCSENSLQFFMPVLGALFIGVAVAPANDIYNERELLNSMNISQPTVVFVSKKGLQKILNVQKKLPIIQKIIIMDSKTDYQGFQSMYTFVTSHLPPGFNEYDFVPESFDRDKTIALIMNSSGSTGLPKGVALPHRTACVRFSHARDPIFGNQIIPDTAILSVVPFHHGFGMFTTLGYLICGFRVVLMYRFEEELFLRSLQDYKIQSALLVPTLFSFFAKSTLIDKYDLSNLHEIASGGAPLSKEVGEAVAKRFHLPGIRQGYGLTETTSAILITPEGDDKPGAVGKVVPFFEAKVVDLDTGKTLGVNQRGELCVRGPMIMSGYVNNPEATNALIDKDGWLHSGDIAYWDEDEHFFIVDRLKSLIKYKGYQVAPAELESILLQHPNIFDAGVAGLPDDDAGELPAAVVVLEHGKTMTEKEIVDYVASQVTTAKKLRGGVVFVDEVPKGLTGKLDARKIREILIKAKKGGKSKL
#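 qHTS concentration-response profiling: light output of P. pyralis luciferase with luciferin and 10 uM ATP, imidazole buffer pH 7.2. Read by luminescence after 8-min room-temperature incubation.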
# p53ts 39C kill – kills p53ts cells at the nonpermissive temperature; Potency, µM (series often up to 46.1 µM), for the others: at the highest dose activity change, negative = cell killing, actives largely listed as cytotoxic; H1299-p53A138V viability at 39C, ATP luminescence, 24 h; 1.5% of 130,000 active; also: nearly all actives have a fitted effect of over 55% in size
# p53ts 32C tox – cytotoxicity in p53ts cells at permissive temperature; H1299-p53A138V at 32C, ATP luminescence viability, 24 h; Potency, µM (series often up to 46.1 µM), without a hit: at the highest dose activity change, negative = cytotoxicity, most hits filed as cytotoxic; 0.93% of 130,000 active; AID 924;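 also: 0% = DMSO and -100% = full killing by reference compound; nearly all actives have a fitted effect of over 55% in size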
#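 Cells: H1299 p53ts (A138V), 600/well, pre-incubated 16–30 h at 37C. Cpd up to 46 uM, 24 h, 32C. Readout: ATPlite luminescence, 20 min RT. Normalization: DMSO vs tamoxifen 100 uM. AC50 by Hill equation.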
# The depositor's hits bear a star; ? = inconclusive; · = no result given; [ ] = another dose, or the depositor's remark. Calls follow the shape of the dose curve; as a rule, active = well fitted curve in the direction sought with a large enough effect; inconclusive = small, poorly fitted or top-dose-only effect, or another doubt; inactive = no such curve, though single readings can be large; an effect the other way counts as inactive or inconclusive. Unless noted, % is scaled to controls: 0 for no effect and ±100 for the full control effect; potency is read from the fitted curve at half-maximal effect.
SMILES,FLuc inh,p53ts 39C kill,p53ts 32C tox
CC1CCN(c2nc3ccc(C(=O)NCc4ccccc4)cc3s2)CC1,·,-5%,-6%
COc1ccc(S(=O)(=O)Nc2cccc(-c3ccc(N4CCCCC4)nn3)c2)cc1F,·,13µM*,13µM*
COc1c(-c2coc3cc4c(cc3c2=O)CC(O)C(C)(C)O4)ccc2c1C=CC(C)(C)O2 (centres undefined),·,25µM*,?
COc1ccc(C2c3c(-c4ccccc4O)n[nH]c3C(=O)N2Cc2ccco2)cc1 (centres undefined),·,?,27%
Cc1ccc(NC(=O)Cn2ccn(-c3ccccc3)c(=O)c2=O)cc1,·,3%,2%
O=C(Cc1cc(=O)[nH]c(=O)[nH]1)NCC1CCCO1 (centres undefined),3%,20µM*,-10%
COc1ccccc1C(=O)Nc1nc2nc(C)c(Cc3ccccc3)c(=O)n2[nH]1,·,-11%,11%
CN(C)c1ccc(NC(=O)CCSc2nc(-c3ccco3)cc(C(F)(F)F)n2)cc1,·,-6%,-7%
O=C(CC1(O)C(=O)N(Cc2ccccc2)c2ccccc21)c1ccncc1 (centres undefined),0%,-11%,3%
Cc1cc(=O)oc2cc(O[C@@H]3O[C@H](C(=O)O)[C@@H](O)[C@H](O)[C@H]3O)ccc12,·,0%,3%
COc1ccc(Br)cc1CNC(=O)C1CCCN(S(C)(=O)=O)C1 (centres undefined),10µM*,-23%,?
Clc1cccc(-n2ncc3c(NC4CCCCC4)ncnc32)c1,·,13µM*,?
Cc1ccccc1Cn1nnc2c(=O)[nH]c(C3CCCN(C(=O)c4ccc(C(C)(C)C)cc4)C3)nc21 (centres undefined),·,32µM*,8%
CC12CCC3c4ccc(OCc5ccccc5)cc4CCC3C1CC(O)C2O (centres undefined),·,?,-1%
Cc1cccc(N2CCN(c3ncnc4onc(-c5ccc(F)cc5)c34)CC2C)c1 (centres undefined),·,-10%,-2%
Cc1ccccc1NC(=O)Cn1c(SCC(=O)Nc2ccc(F)cc2)nc2ccccc21,·,-23%,-14%
c1ccc(-c2ccc(N3CCCC4(CCNCC4)C3)cc2)cc1,-5%[11.4 µM],13µM*,20µM*
Cc1ccccc1NC(=O)c1ccccc1O,-5%,1%,0%
O=C(Oc1ccc2c(c1)OCO2)c1cccs1,-21%,-10%,-2%
CCCCCOc1ccc(CN2CCOCC2)cc1Cl,25µM*,-30%,?
O=C(NCc1ccccc1)c1nc(S(=O)(=O)Cc2ccc(F)cc2)ncc1Cl,·,5µM*,16µM*
Cc1nc2ccccc2n1CCc1nc2c3ccccc3nc(SCC(=O)Nc3ccc(C(C)C)cc3)n2n1,·,10µM*,?
CCn1cnc2c(=O)oc3ccc(S(=O)(=O)Nc4ccc(OC)cc4)cc3c21,·,?,-17%
CCCCC1CCC(C(=O)N2CC(=O)Nc3ccc(Br)cc3C2c2ccc(F)cc2)CC1 (centres undefined),·,-8%,10%
NC(=O)Nc1nc2ccccc2[nH]1,·,6%,10%[1.84 µM]
SMILES,FLuc inh,p53ts 39C kill,p53ts 32C tox
COc1cc(OC)c(NS(=O)(=O)c2ccc3oc(=O)c4ncn(C)c4c3c2)cc1Cl,·,14%,4%
CCOc1ccc(-n2c(SCC(=O)NC3CCCCC3)nc3c([nH]c4ccccc43)c2=O)cc1,·,1%,9%
CCc1ccccc1NC(=O)c1noc2c1CC(C(C)(C)C)CC2 (centres undefined),·,18%,12%
CCOC(=O)c1ccc(N2C(=O)c3n[nH]c(C)c3C2c2ccco2)cc1 (centres undefined),-4%,12%,12%
Cc1ccc(C(=O)Nc2ccccc2C(=O)NC(C(=O)O)C(C)C)cc1 (centres undefined),·,10µM*,?
NC(=O)NCC(N)C(=O)O (centres undefined),·,16%,-7%
CC(C)n1c(Nc2ccccc2)nc2ccccc21,-20%,-3%,4%
CC(C)Sc1ncc(Cl)c(C(=O)Nc2ccc(S(=O)(=O)N(C)c3ccccc3)cc2)n1,·,-24%,12%
COc1cccc(NC(=O)c2oc3ccccc3c2NC(=O)c2cc3ccccc3o2)c1,·,?,-12%
CN(Cc1ccccc1)S(=O)(=O)c1ccc(C(=O)Nc2nnc(C3CC3)o2)cc1,0%,13µM*,1%
CCOC(=O)c1oc2ccc(CNC3CCCCC3)c(Cl)c2c1C,·,-19%,3%
COc1cc(-c2nc3cnccn3c2Nc2ccccc2)ccc1O,0%,14%,4%
CCN(CC)C(=O)Cn1c(=O)n(-c2ccc(C)c(C)c2)c(=O)c2c(C)c(C(=O)N(CC)CC)sc21,·,12%,5%
Cc1cc(C(=O)Nc2ccccn2)no1,-19%,-8%,-11%
CCc1ccc(C2=CC(c3cccc(OC)c3OC)n3c(nc4ccccc43)N2)cc1 (centres undefined),·,16µM*,10µM*
